Experimental data published in PubChem BioAssay AID1508602 (The Scripps Research Institute Molecular Screening Center, 2020).
The whole screen tested about 650,000 compounds, of which about 6,800 (1%) were called active. Only a selection was taken, and actives are over-represented in it overall. Values without a mark were called inactive. Cut-off read from the data, not from the text of the source: active = activation above about 4.9%; inactive = the rest.

biological target: G-protein coupled receptor 151 (Homo sapiens) (UniProt Q8TDV0); assay: activators of human GPR151, primary screen, cell-based, PathHunter beta-arrestin, luminescence (AID 1508602); conditions: PathHunter beta-arrestin GPR151 cells, at 11.2 µM, stronger effect = higher value;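 note: 0% = median of compound wells and 100% = cells with positive control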
Sequence (Q8TDV0 whole entry, looked up): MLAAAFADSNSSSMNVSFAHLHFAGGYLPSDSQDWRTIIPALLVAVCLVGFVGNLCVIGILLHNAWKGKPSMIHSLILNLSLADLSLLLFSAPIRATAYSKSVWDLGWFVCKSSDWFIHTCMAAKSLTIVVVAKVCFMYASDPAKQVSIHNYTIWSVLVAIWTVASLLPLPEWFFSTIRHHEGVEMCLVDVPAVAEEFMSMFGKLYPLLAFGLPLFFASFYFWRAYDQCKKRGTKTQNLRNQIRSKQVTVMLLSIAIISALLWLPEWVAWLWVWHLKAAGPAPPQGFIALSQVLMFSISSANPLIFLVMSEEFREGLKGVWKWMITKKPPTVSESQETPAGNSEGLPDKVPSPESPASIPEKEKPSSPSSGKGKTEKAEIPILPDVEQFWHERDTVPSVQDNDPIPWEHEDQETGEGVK

Structure (SMILES)	activation
c1ccc(Nc2nccc(Nc3ccc(N4CCOCC4)cc3)n2)cc1	2.16%
COc1ccc(C(=O)COC(=O)c2ccc3ccccc3n2)c(OC)c1	-0.989%
c1ccc(-c2ccccc2OCCNCCN2CCOCC2)cc1	-0.471%
CC12CCC(C(=O)NC3CCCCC3)(OC1=O)C2(C)C (stereo not drawn)	4.96% (active)
Cc1csc(COc2ccc(C(=O)NCc3cccs3)cc2)n1	-2.02%
CCOc1ccc(CCn2c(-c3ccccc3)cn3c4c(=O)n(C)c(=O)n(C)c4nc23)cc1OCC	0.226%
CC(=O)Nc1nc2c(s1)-c1cccc3cccc-2c13	-0.686%
CC(C)c1ccc(NC(=O)/C=C/c2ccccc2Cl)cc1	1.13%
O=C(Cc1ccc([N+](=O)[O-])cc1)NCCC1=CCCCC1	0.571%
COc1ccc(NS(=O)(=O)c2ccc(Cl)cc2)cc1	2.48%
COc1cc(NC(=O)C2CC(c3ccccc3O)=NO2)c(OC)cc1Cl (stereo not drawn)	5.74% (active)
COc1ccc(/C=C(\C#N)C(=O)Nc2ccc(F)cc2)c(OC)c1	6.94% (active)
O=C(Cn1c(=O)n(Cc2ccccc2)c(=O)c2ccccc21)c1ccccc1	5.03% (active)
COc1ccc(OC)c(NC(=O)CSc2nnc3[nH]c(=O)c(C)c(C)n23)c1	5.91% (active)
C#CCOc1ccc(C=C2C(=O)NC(=S)NC2=O)cc1Cl	-0.112%
O=C(Nc1nc2ccccc2[nH]1)c1cc(Cl)ccc1Cl	-5.18%
COCCNCCOc1ccc(C(C)(C)C)cc1	8.42% (active)
O=C(NCCc1ccccc1)c1ccc2c(c1)NC(=O)C(CS(=O)(=O)Cc1cccc(F)c1)N2 (stereo not drawn)	-0.907%
CC(C)NC(=O)C12CCC(C)(C(=O)O1)C2(C)C (stereo not drawn)	0.406%
Cc1ccccc1-n1c(SCC#N)nc2c(sc(=S)n2-c2ccccc2C)c1=O	-0.0279%
Cc1nc(NC(=O)C23CCC(C)(C(=O)O2)C3(C)C)sc1C (stereo not drawn)	-1.28%
COc1ccc(NC(=S)NCc2cc(C)n(C)n2)cc1OC	2.25%
CC(C(=O)O)c1ccc(NC(=O)OC(C)(C)C)cc1 (stereo not drawn)	-1.31%
Cc1nc2ncnn2c(C)c1Cc1c(F)cccc1Cl	0.47%
Cc1ccsc1C(=O)OCc1nc2ccccc2s1	-2.54%
c1ccc(-n2nnnc2NC2CCCCCC2)cc1	-0.96%
O=C(NCc1nnc(SCC(=O)N2N=C(c3cccs3)CC2c2ccc(F)cc2)n1Cc1ccccc1)c1cccc(F)c1 (stereo not drawn)	5.02% (active)
COc1ccc(/C(O)=C2/C(=O)C(=O)N(CCCC(=O)O)C2c2ccc(O)cc2)cc1 (stereo not drawn)	0.777%
